Bioassay records as filed in PubChem BioAssay.
RXFP1 ag: RXFP1 (human) receptor agonism. hit rate 0.3% among 370,000. AID 2676. Potency, µM (doses to about 57.5 µM), without a hit: at the highest dose activation, hits mostly activators. HEK293T-RXFP1 cAMP TR-FRET, 30 min; response scale: percent of porcine relaxin response, buffer zero. Q9HBX9; active means well fitted activation curve with a large enough effect; inconclusive means small, poorly fitted or top-dose-only effect; further: potency means the concentration at half of the fitted maximal effect; on the % scale 0 is the no-effect control and ±100 the full control effect; nearly all actives have a fitted effect of over 60% in size
Target sequence (Q9HBX9 whole entry, looked up): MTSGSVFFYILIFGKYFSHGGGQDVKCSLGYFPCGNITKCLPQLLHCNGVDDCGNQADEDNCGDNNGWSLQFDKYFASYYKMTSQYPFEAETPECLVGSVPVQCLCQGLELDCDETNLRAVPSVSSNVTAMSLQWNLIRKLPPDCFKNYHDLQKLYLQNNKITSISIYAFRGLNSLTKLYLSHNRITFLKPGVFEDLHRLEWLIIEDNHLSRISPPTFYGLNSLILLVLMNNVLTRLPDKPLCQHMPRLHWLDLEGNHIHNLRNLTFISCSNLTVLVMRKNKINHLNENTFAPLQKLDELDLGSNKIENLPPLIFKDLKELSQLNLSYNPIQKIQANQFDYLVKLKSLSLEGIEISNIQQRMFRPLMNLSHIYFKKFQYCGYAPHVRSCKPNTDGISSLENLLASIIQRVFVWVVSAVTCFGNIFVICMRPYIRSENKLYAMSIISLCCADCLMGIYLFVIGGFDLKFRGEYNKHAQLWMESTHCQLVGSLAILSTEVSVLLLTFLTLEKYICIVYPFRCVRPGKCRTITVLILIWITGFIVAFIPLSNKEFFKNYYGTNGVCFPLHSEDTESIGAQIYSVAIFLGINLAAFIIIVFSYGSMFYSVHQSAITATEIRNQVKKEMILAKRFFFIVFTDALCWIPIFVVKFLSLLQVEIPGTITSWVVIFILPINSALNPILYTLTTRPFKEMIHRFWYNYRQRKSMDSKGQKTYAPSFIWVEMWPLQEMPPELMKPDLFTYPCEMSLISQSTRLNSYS
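HEK293 cells stably expressing RXFP1, treated 30 min at 37C with compounds plus PDE4 inhibitor Ro 20174; cAMP measured by HTRF TR-FRET. Normalized to buffer and 29 nM porcine relaxin; EC50 by Hill fit.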
pAkt inh: blocks phosphorylation of Akt. Neuro2A IGF-stimulated pAkt S473 HTRF, 20 min; stronger effect = lower value. activity change, % for hits at 50 µM. hit rate 0.32% among 360,000. AID 651550; in the data active means activity change below about -80%; inconclusive means mostly about -51% to -80%; further: on the % scale 0 is the no-effect control and ±100 the full control effect
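Single-point screen (50 µM final compound) in Neuro2A cells stimulated 20 min with 6 nM IGF at 37 deg C. After lysis, Ser473-phosphorylated Akt read by HTRF (ex 330 nm, em 615/665 nm) as the 665/615 ratio.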
gsp antagonist: gsp mutant antagonism; Potency, µM (doses to about 76.9 µM), for the others: at the highest dose activity change, negative = inhibition, usual class: inhibitors; gsp-mutant cells, cAMP HTRF, 30 min; hit rate 0.4% among 340,000; calls by dose curve; cell line not stated here;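 further: intracellular cAMP measured with PDE inhibitor Ro 20-1724 present during compound exposure; potency means the concentration at half of the fitted maximal effect; on the % scale 0 is the no-effect control and ±100 the full control effect; nearly all actives have a fitted effect of over 65% in size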
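G418-selected cells were plated in DMEM/10% FBS for 16-24 h at 37C, then treated with compounds plus the PDE inhibitor […] (300 uM solution added) for 30 min at 37C. Intracellular cAMP was measured by HTRF after 30 min lysis at room temperature.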
RXFP1 antagonist: antagonists of human relaxin receptor RXFP1. AID 1259400. HEK293-RXFP1, relaxin-stimulated cAMP HTRF, 30 min; stronger effect = lower value. activity change, negative = inhibition, % at 57.5 µM. Q9HBX9. hit rate 0.59% among 350,000;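 active means activity change of -60% or lower, but not beyond a set lower limit; inconclusive means change between -60% and -40%, or beyond the set limit; inactive means change above -40%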; further: on the % scale 0 is the no-effect control and ±100 the full control effect
gsp agonist: gsp mutant agonism. gsp mutant cells, cAMP HTRF, 30 min. Potency, µM (doses to about 76.9 µM), without a hit: top-dose activation (cAMP increase), actives largely listed as activators. hit rate 0.13% among 340,000. AID 624287; active means well fitted activation curve with a large enough effect; inconclusive means small, poorly fitted or top-dose-only effect, or another doubt; inactive means no such curve, though single readings can be large or run the other way; cell line not stated here;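 further: phosphodiesterase inhibitor Ro 20-1724 added with compounds to block cAMP breakdown; potency means the concentration at half of the fitted maximal effect; nearly all actives have a fitted effect of over 60% in size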
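Cells stably selected in G418 were plated at 2000/well, grown 16-24 hr, then given compounds in DMSO with the PDE inhibitor […] (300 uM solution added) for 30 min at 37C; cAMP was read by HTRF.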
Active calls of the source: *; i = inactive; ? = inconclusive; / = not tested or not shown; [ ] = another dose, or the depositor's remark. Compounds with a hit are over-represented: about 1.3% of the library has one in this group of screens.

SMILES	RXFP1 ag	pAkt inh	gsp antagonist	RXFP1 antagonist	gsp agonist
CC(=O)c1cccc(NC(=O)Cn2c(=O)c(CNc3ccc(C)cc3)cc3cc4c(cc32)OCCO4)c1	7.1%	/	/	/	/
CCOc1ccc(C(=O)NCC(c2ccc3c(c2)OCO3)N2CCN(C)CC2)cc1 (stereo not given)	1.3%	/	/	-10.6	/
CCOc1ccc(-n2c(C)cc(/C=C3/C(=N)N4C(=NC3=O)SN=C4S(C)(=O)=O)c2C)cc1	0.3%	i	31.6µM*	-6.2	-16.4%
O=C(Nc1ccc2c(c1)OCCO2)c1cnc2ccccn2c1=O	/	i	-3.0%	14.5	8.91µM*
CC(=O)c1ccc(-n2c(CCC(=O)O)ccc2-c2ccc(C)cc2)cc1	1.3%	i	?	-15.4	-6.9%
CCCC(=O)NC(c1ccc(Cl)cc1)c1ccc2cccnc2c1O (stereo not given)	0.1%	i	-4.9%	-19.6	0.5%
CCc1cc2cc3c(cc2nc1SCC(=O)Nc1nccs1)OCO3	12.6µM*	i	25.1%	9.0	?
N#Cc1c2n(c3c(N)ncnc13)CCCCC2	17.8µM*	i	12.4%	3.6	45.5%[15.4 µM]
Cc1ccc2[nH]c(C)cc(=S)c2c1	20µM*	i	/	16.5	25.7%[15.4 µM]
O=S(=O)(NCCc1nnc2ccc(SCc3c(F)cccc3Cl)nn12)c1ccccc1	1.0%	/	/	10.3	/
CCOC(=O)C(NC(=O)c1ccccc1)(Nc1cc(C)on1)C(F)(F)F (stereo not given)	-1.2%	-129.4%*	18.7%	4.7	-2.6%
Nn1c(SCC(=O)NC2CCCc3ccccc32)nnc1-c1cccs1 (stereo not given)	0.8%	-103.4%*	-1.9%	-6.8	-19.1%
CN(C)/C=C(\C#N)C(=O)c1cccc(Oc2ccc(Br)cc2)c1	-0.5%	-111.7%*	-11.9%	-7.5	-32.8%
CC(=O)c1ccc(NC(=O)CSc2nc(=O)n(Cc3ccccn3)c3c2CCC3)cc1	3.0%	/	/	/	/
COC(c1ccccc1)(c1ccccc1)[C@H](Oc1nc(C)cc(C)n1)C(=O)O	/	/	/	-16.3	/
CN(C)c1ccc(/C(=N\O)C(F)(F)F)cc1	0.3%	i	39.8µM*	-13.7	-18.8%
O=C(CCn1c(=O)sc2ccccc21)NC1=NCCS1	0.7%	i	1.7%	-35.0	-2.6%
COc1ccc(CC(=O)Nc2cccc(-c3nnc(-c4ccccc4)o3)c2)cc1OC	2.8%	i	?	-31.3	-3.0%
Cc1ccc(-n2cccc2/C=C2/C(=N)N3C(=NC2=O)SN=C3S(C)(=O)=O)cc1Cl	-0.5%	i	-12.4%	-39.9	-6.2%
Cc1cc(C)n2nc3nc4c(cc3c2n1)CCCC4	12.6%	i	18.7%	2.6	14.1µM*
COc1cccc(OCCOc2ccccc2[N+](=O)[O-])c1	/	i	-16.8%	-1.2	1.6%
CCOc1c(OC(C)=O)ccc(/C=C/c2ccc3cccc(OC(C)=O)c3n2)c1[N+](=O)[O-]	0.7%	i	?	-0.2	-28.9%
Cc1cc(C)c2c(N)c(C(=O)Nc3ncc(C)s3)sc2n1	6.8%	-94.1%*	1.9%	2.3	7.4%
COc1cc(C(C)=O)ccc1OCCCN1CCC(c2noc3cc(F)ccc23)CC1	/	/	/	-9.9	/
COc1ccc(NC(=O)Cn2cc(S(=O)(=O)c3ccccc3)c(=O)c3cc(C)ccc32)cc1Cl	-1.9%	/	/	/	/
SMILES	RXFP1 ag	pAkt inh	gsp antagonist	RXFP1 antagonist	gsp agonist
Cc1ccccc1NC(=O)c1sc2nc3n(c(=O)c2c1C)N=C(c1ccccc1)CS3	-3.3%	/	/	7.8	/
COc1ccc(/C=C2\SC(=O)N(CCC(=O)Nc3ccc(S(=O)(=O)Nc4nccs4)cc3)C2=O)cc1	-0.4%	i	-18.9%	-36.2	0.1%[15.4 µM]
O=C(O)C(Cc1ccc(O)cc1)N1C(=O)c2c(Cl)c(Cl)c(Cl)c(Cl)c2C1=O (stereo not given)	/	i	-2.2%	-61.5*	-33.6%[15.4 µM]
Cc1nn2c(NCCOCCO)c3c(nc2c1-c1ccccc1)CCCC3	-0.3%	i	-11.7%	-5.1	0.9%
O=C(Cn1ccc2cc(S(=O)(=O)N3CCCCC3)ccc21)NCCc1ccccc1Cl	-0.7%	/	/	3.6	/
Cc1cccc(CN2CCc3c([nH]c4ccccc34)C2)c1	2.8%	i	1.9%	?	-3.1%
O=C(/C=C/c1ccccc1)c1ccccn1	0.2%	-119.3%*	9.7%	-13.4	-47.4%
